Among the test systems are T-47D breast; BT-549 breast; MDA-MB-435 melanoma; SW-620 colon; MCF7 breast; HCT-116 colon; HCC-2998 colon; KM12 colon.
Holding throughout (experiment): NCI-60 one-dose screen, 48 h (100 = growth as untreated, 0 = no growth, -100 = all killed)
Conditions in all cases: 10 µM unless noted

About 83,000 compounds went through this panel and 20% of them were active in at least one assay; those are over-represented in the sample as a whole.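 48-hour exposure, single concentration, 96-well plates; percent growth endpoint where 0 means no net growth. Active: below 10.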 Unmarked numbers belong to inactive results. Active and inactive are the calls of the source.

With `CC(C)(C)OC(=O)NCCc1ccc(N=C=S)cc1`, the growth with T-47D breast is 41.5%; in the assay on BT-549 breast, 62.3%; with MDA-MB-435 melanoma, 71.3%; with SW-620 colon, 71.4%; in the assay on MCF7 breast it was 52%; in the assay with HCT-116 colon, 65.5%. The growth is 89.9% in the assay on HCC-2998 colon and 60.8% in the assay with KM12 colon.

Turning to `O=c1cc/c(=N\Nc2ccccc2)c(=O)/c1=N/Nc1ccccc1`, the growth is 92.8% in the assay with T-47D breast; 102% in the assay with BT-549 breast; 126% with MDA-MB-435 melanoma; 98.6% with SW-620 colon; 78.4% in the assay with MCF7 breast; 90.1% in the assay on HCT-116 colon. Besides, the growth was 99% in the assay with HCC-2998 colon and 94.1% in the assay on KM12 colon.

On to `Fc1ccc(Nc2nc(NCCNc3ccnc4cc(Cl)ccc34)nc(N3CCOCC3)n2)cc1`, for which the growth in the assay with T-47D breast was 83.3%; in the assay on BT-549 breast, 81.9%; with MDA-MB-435 melanoma, 28.2%; in the assay with SW-620 colon, 47.1%; in the assay with MCF7 breast, 55%; in the assay on HCT-116 colon, 37.3%. In addition, the growth with HCC-2998 colon is -51.2% (active); with KM12 colon it was 78.6%.

With `OC(c1cc2cc(Br)ccc2c2cc(Br)ccc12)C1CCCCN1` (stereo not drawn), the growth is -75.3% (active) with T-47D breast; 69% in the assay with BT-549 breast; -78% (active) with MDA-MB-435 melanoma; -75% (active) in the assay with SW-620 colon; -88.2% (active) in the assay with MCF7 breast; -72.7% (active) in the assay on HCT-116 colon. Besides, the results for the growth in the assay on HCC-2998 colon and in the assay with KM12 colon were -81.5% (active) and -91.7% (active), respectively.

As for `C=C1C(=O)O[C@@H]2[C@@H]3O[C@@](C)(CC/C=C(\C)CCC[C@@H]2C)[C@H](O)C[C@@H]13`, the growth in the assay with T-47D breast was 50.9%; in the assay on BT-549 breast, 19.1%; in the assay with MDA-MB-435 melanoma, 19.2%; with SW-620 colon it was 33.5%; in the assay on MCF7 breast, 36.3%; with HCT-116 colon, -4.01% (active). Further, the growth was 97.5% in the assay on HCC-2998 colon and 75.8% in the assay on KM12 colon.

For the compound `O=C(c1ccccc1)C1OC1c1ccc([N+](=O)[O-])cc1` (stereo not drawn), the growth with T-47D breast is 52.6%; with BT-549 breast, 68.5%; in the assay on MDA-MB-435 melanoma, 39%; in the assay with SW-620 colon, 9.23% (active); in the assay with MCF7 breast, 64.1%; with HCT-116 colon it was 13.7%. Besides, the growth in the assay with HCC-2998 colon is 115%; with KM12 colon, 62.6%.

In the case of `COc1cc(-c2nc(N=Nc3c(O)[nH]c4ccc(Br)cc34)[nH]c(=O)c2C#N)cc(OC)c1OC`, the growth was 90.6% in the assay on T-47D breast; 105% in the assay on BT-549 breast; 102% with MDA-MB-435 melanoma; 93.4% in the assay with SW-620 colon; 99.7% with MCF7 breast; 99.2% in the assay with HCT-116 colon. The figures for the growth with HCC-2998 colon and in the assay with KM12 colon were 117% and 100%, respectively.

As to `CCC(C)/C(=C\C#N)NCCCN/C(=C/C#N)C(C)CC` (stereo not drawn), the growth is 97% in the assay on T-47D breast; 105% with BT-549 breast; 105% in the assay on MDA-MB-435 melanoma; 107% in the assay on SW-620 colon; 100% with MCF7 breast; 91.1% in the assay with HCT-116 colon. Moreover, the results for the growth in the assay on HCC-2998 colon and in the assay on KM12 colon were 99.1% and 105%, respectively.

`COc1ccc(/C=C2\N=C(c3ccccc3)N(C(=O)c3ccccc3O)NC2=O)cc1`: the growth was 96.6% in the assay with T-47D breast; 92% with BT-549 breast; 95% in the assay with MDA-MB-435 melanoma; 100% with SW-620 colon; 92.8% with MCF7 breast; 92% with HCT-116 colon. The growth with HCC-2998 colon was 93.7%; in the assay with KM12 colon, 92%.

For the compound `COc1ccc(CCNC2=CC(=O)CCC2)cc1OC`, the growth was 100% in the assay with T-47D breast; 103% in the assay with BT-549 breast; 110% in the assay on MDA-MB-435 melanoma; 101% in the assay on SW-620 colon; 105% in the assay with MCF7 breast; 106% in the assay with HCT-116 colon. The growth was 106% in the assay with HCC-2998 colon and 99% in the assay on KM12 colon.

Regarding `COc1cccc(/C=C2\Oc3cc(OCCCN4CCCC4)ccc3C2=O)c1OC`, the growth in the assay with T-47D breast was 97.2%; in the assay on BT-549 breast it was 87.7%; with MDA-MB-435 melanoma, 99%; in the assay with SW-620 colon it was 98.6%; in the assay with MCF7 breast, 87%; in the assay with HCT-116 colon it was 83.7%. Further, the growth with HCC-2998 colon was 113%; in the assay with KM12 colon, 102%.

Regarding `CN(C)CCCN(c1nc(C(Cl)(Cl)Cl)ns1)c1nc(C(Cl)(Cl)Cl)ns1`, the growth in the assay on T-47D breast is 67.7%; with BT-549 breast it was 74%; in the assay with MDA-MB-435 melanoma, 39.5%; with SW-620 colon it was 35.1%; with MCF7 breast, -34.3% (active); with HCT-116 colon it was 21.2%. In addition, the figures for the growth with HCC-2998 colon and with KM12 colon were -12.9% (active) and 18.4%, respectively.

For the compound `C=CCSc1n[nH]c(-c2cccs2)n1`, the growth is 94.8% with T-47D breast; 99.5% in the assay on BT-549 breast; 106% with MDA-MB-435 melanoma; 102% in the assay on SW-620 colon; 101% in the assay on MCF7 breast; 98.6% in the assay with HCT-116 colon. Besides, the growth in the assay on HCC-2998 colon is 117%; with KM12 colon, 111%.

On to `COc1ccc(Nc2ncccc2C(=O)NCc2cn(Cc3cccc(Oc4ccccc4)c3)nn2)c(OC)c1`, for which the growth is 51.6% in the assay on T-47D breast; 43% with BT-549 breast; -24.2% (active) in the assay on MDA-MB-435 melanoma; 26.4% in the assay with SW-620 colon; 25% with MCF7 breast; 15% with HCT-116 colon. Further, the results for the growth with HCC-2998 colon and with KM12 colon were -14.4% (active) and 17.9%, respectively.

For `CC(C)CSc1nc(NN)c(C#N)c(-c2ccccc2)n1`, the growth in the assay on T-47D breast was 87%; with BT-549 breast, 96.2%; in the assay with MDA-MB-435 melanoma, 101%; with SW-620 colon, 99.3%; in the assay on MCF7 breast, 88.2%; in the assay with HCT-116 colon, 95.7%. The growth was 95% in the assay on HCC-2998 colon and 81.3% with KM12 colon.

As for `COc1cc2c(cc1OCCCCCn1c3ccccc3c3ccccc31)N=C[C@@H]1CCCN1C2=O`, the growth with T-47D breast was -34.1% (active); with BT-549 breast, -61.6% (active); in the assay with MDA-MB-435 melanoma, -99.2% (active); in the assay on SW-620 colon, -79.1% (active); with MCF7 breast it was -30.9% (active); in the assay with HCT-116 colon, -75.8% (active). Besides, the growth in the assay on HCC-2998 colon was -94.8% (active); in the assay on KM12 colon, -11.4% (active).

(Values after PubChem BioAssay (NCI).)
